NCOA3 inh = SRC3 coactivator transcriptional activity inhibitors, primary screen, cell-based, luminescence. HEK293 GAL4-SRC3 luciferase reporter. AID 588352, 2011. Nuclear receptor coactivator 3 (Homo sapiens), Q9Y6Q9. inhibition, % at 3.6 µM. 360,000 tested, 0.17% active;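 active = inhibition above a per-campaign cutoff, the mean of all compounds plus 3 SD, cut at about 60% in these data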;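 also: 0% = DMSO-treated cells and 100% = gossypol-treated cells at 36 µM; higher means less SRC3-driven luciferase light from the GAL4 reporter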
NCOA1 inh = SRC1 coactivator transcriptional activity inhibitors, primary screen, cell-based, luminescence. HEK293 GAL4-SRC1 luciferase reporter. inhibition, % at 3.6 µM. 360,000 tested, 0.12% active. AID 588354, 2011;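 active = inhibition above the campaign mean plus 3 SD, with each screening campaign given its own cutoff, cut at about 60% in these data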;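 also: 0% = DMSO treated cells and 100% = gossypol at 36 µM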
Gli-Sufu antag = Gli-Sufu pathway antagonists, primary screen, luciferase luminescence, Sufu-KO-LIGHT cells, uHTS; Sufu-KO-LIGHT fibroblasts, Gli luciferase reporter luminescence; inhibition, % at 5 µM; 340,000 tested, 0.74% active;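 active = inhibition above about 55%, limit read from the data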;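 also: 0% = DMSO-treated cells and 100% = wells with medium but no cells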
NCOA2 inhibitor = inhibition of GAL4-SRC2 driven luciferase reporter, primary screen, SRC2 inhibitor project, cell-based, luminescence. Nuclear receptor coactivator 2 (Homo sapiens), Q15596. HEK293 GAL4-SRC2 luciferase reporter. inhibition, % at 9 µM. 370,000 tested, 0.17% active. AID 651957, 2012;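 active = inhibition above the mean inhibition of all tested compounds plus 3 SD, set per campaign, cut at about 52% in these data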;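 also: 0% = DMSO treated cells and 100% = cells given Gossypol at 36 µM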
LRH-1 inv ag = LRH-1 (NR5A2) inverse agonists, primary screen, cell-based, luminescence, HEK293T, StAR-luciferase reporter. Nuclear receptor subfamily 5 group A member 2 (Homo sapiens), O00482. LRH-1 transfected, 24 h. inhibition, % at 3.6 µM. 360,000 tested, 0.13% active. AID 602396, 2012;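 active = inhibition above the mean inhibition of all tested compounds plus 3 SD, cut at about 73% in these data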;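 also: 0% = DMSO wells and 100% = reporter-only cells lacking LRH-1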
Shn3 3UTR inh = reduction of Shn3 3'UTR firefly luciferase signal, primary screen, Schnurri-3 inhibitor project, cell-based, Clone20 osteoblasts, set 2; inhibition, % at 12.5 µM; 360,000 tested, 0.52% active; Clone20 osteoblast Shn3 3'UTR firefly luciferase, 24 h;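 active = mean inhibition of at least 75% with every replicate also reaching 75%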;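 also: 0% = median of neutral control wells and 100% = pilot-screen positive control compound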
Gli-Sufu confirm = Gli-SUFU pathway antagonists, confirmation, single concentration, luciferase luminescence, Sufu-KO-LIGHT cells; shares compounds with Gli-Sufu antag; Gli luciferase reporter; inhibition, % at 5 µM; 2,500 tested, 40% active;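 active = mean inhibition at 5 µM reaching about 45%, limit read from the data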;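 also: plate controls were DMSO-treated cells for no effect and wells lacking cells for full effect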
SufuKO cytotox = cytotoxicity in Sufu-KO-LIGHT cells, confirmation, cytotoxicity control for Gli-SUFU antagonist project, cell-based, ATP luminescence, single concentration; shares compounds with Gli-Sufu antag; cytotoxicity, % at 5 µM; 2,500 tested, 32% active;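 active = mean cytotoxicity at 5 µM above about 25%, limit read from the data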;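 also: cells exposed to compound overnight for roughly 16 to 18 hours; plate controls were DMSO wells with cells for no effect and medium without cells for full effect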
Wnt3a cs = Wnt3a reporter signal inhibition, confirmation, counter-screen for Gli-SUFU antagonist project, Wnt-LIGHT cells, luminescence, single concentration; shares compounds with Gli-Sufu antag; 2,500 tested, 20% active; inhibition, % at 6.25 µM; Wnt3a-driven luciferase reporter;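 active = mean inhibition above about 25%, limit read from the data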
* = called active by the depositor. Sampled rows, rich in hits. Any-hit rate of the full collection: about 1.1%.

Screening Cc1cccc(NC(=O)c2ccc(Cl)c(S(=O)(=O)N3CCc4ccccc43)c2)n1 returned NCOA3 inh 2, NCOA1 inh -11, Gli-Sufu antag -13, NCOA2 inhibitor 7, LRH-1 inv ag -6 and Shn3 3UTR inh 42.
`COC(=O)[C@H](Cc1ccccc1)N(Cc1cn(Cc2ccccc2)nn1)S(=O)(=O)c1ccccc1Br` gave NCOA2 inhibitor 18.
CCCCN1CCc2c(c3ccccc3n2Cc2ccccc2)C1 was read as NCOA3 inh -21, NCOA1 inh -9, Gli-Sufu antag 60*, NCOA2 inhibitor -41, LRH-1 inv ag 0, Shn3 3UTR inh 28, Gli-Sufu confirm 35, SufuKO cytotox 1 and Wnt3a cs -31.
CCCC(C)C(=O)Nc1nc(C)c(-c2csc(Nc3ccc(Cl)cc3)n2)s1 (stereo unspecified) was read as NCOA3 inh 21, NCOA1 inh 21, Gli-Sufu antag 53, NCOA2 inhibitor 11, LRH-1 inv ag 30, Shn3 3UTR inh 26, Gli-Sufu confirm 60*, SufuKO cytotox 18 and Wnt3a cs 5.
`O=S1(=O)c2c(NCc3ccco3)cccc2Oc2ccccc2CN1Cc1cn(Cc2cccc(F)c2)nn1` gave NCOA2 inhibitor 13.
Screening CCN1CCN(c2ccc(NC(=O)c3ccc([N+](=O)[O-])o3)cc2Cl)CC1 returned NCOA3 inh -5, NCOA1 inh -47, Gli-Sufu antag 1, NCOA2 inhibitor -26, LRH-1 inv ag 34 and Shn3 3UTR inh 68.
Cc1ccc(S(=O)(=O)N2C[C@@H]3[C@H]4CC[C@H](C4)[C@@H]3[C@@H](C)[C@@H]2c2cn(Cc3ccccc3)c3ncccc23)cc1 was read as NCOA3 inh -9, NCOA1 inh 6, Gli-Sufu antag -9, NCOA2 inhibitor -26, LRH-1 inv ag 11 and Shn3 3UTR inh 20.
Screening c1ccc(CC2CCN(c3nnnn3-c3ccccc3)CC2)cc1 returned NCOA3 inh 7, NCOA1 inh -7, Gli-Sufu antag 1, NCOA2 inhibitor 3, LRH-1 inv ag 21 and Shn3 3UTR inh 5.
Screening Clc1ccc(-c2cn(-c3ccccc3)c3[n+]2CCS3)cc1 returned NCOA3 inh 16, NCOA1 inh 8, Gli-Sufu antag 56*, NCOA2 inhibitor 2, LRH-1 inv ag 14, Shn3 3UTR inh 7, Gli-Sufu confirm 56*, SufuKO cytotox 24 and Wnt3a cs -12.
Screening Cc1ccccc1NC(=O)OC1CCC12CCC(c1ccccc1)CC2 (stereo unspecified) returned NCOA2 inhibitor 9.
Screening N/C(=N\OC(=O)c1ccc2ccccc2c1)c1ccccn1 returned NCOA3 inh -11, NCOA1 inh -47, Gli-Sufu antag -3, NCOA2 inhibitor 38, LRH-1 inv ag -1 and Shn3 3UTR inh 66.
CN1CCN(NC(=O)c2ccc(F)cc2)CC1 was read as NCOA3 inh -11, NCOA1 inh -16, Gli-Sufu antag 24, NCOA2 inhibitor -19, LRH-1 inv ag 12 and Shn3 3UTR inh -16.
C=CCn1c(SCC(=O)OC(C)C)nnc1-c1ccc(C)cc1 was read as NCOA2 inhibitor 6.
Screening COc1ccc(-c2cc(NC(=O)Cc3c[nH]c4ccccc34)ccc2Nc2cccnc2)c(OC)c1 returned NCOA2 inhibitor -25.
`c1ccc(CCNc2ncnc3ccccc23)cc1` gave NCOA3 inh 11, NCOA1 inh -22, Gli-Sufu antag 55*, NCOA2 inhibitor 15, LRH-1 inv ag -54, Shn3 3UTR inh 57, Gli-Sufu confirm 58*, SufuKO cytotox 29* and Wnt3a cs 24.
`O=[N+]([O-])c1cccnc1N1CCN(Cc2ccc3c(c2)OCO3)CC1` gave NCOA3 inh -17, NCOA1 inh -1, Gli-Sufu antag -13, NCOA2 inhibitor -4, LRH-1 inv ag 3 and Shn3 3UTR inh 12.
O=C(COc1ccccc1)Nc1ccc(OC(F)(F)C(F)F)c(NC(=O)COc2ccccc2)c1 was read as NCOA3 inh 4, NCOA1 inh -26, Gli-Sufu antag 61*, NCOA2 inhibitor -5, LRH-1 inv ag 11, Shn3 3UTR inh 17, Gli-Sufu confirm 4, SufuKO cytotox 2 and Wnt3a cs -57.
CC(C)c1cc(C(=O)N(C2CCCCC2)C2CCCCC2)no1 was read as NCOA2 inhibitor -5.
Cc1ccc(CNC(=O)C23CN(Cc4ccccc4)CC2C(c2ccc([N+](=O)[O-])cc2)=NO3)o1 (stereo unspecified) was read as NCOA3 inh 4, NCOA1 inh -4, Gli-Sufu antag 98*, NCOA2 inhibitor -3, LRH-1 inv ag 3, Shn3 3UTR inh 8, Gli-Sufu confirm 18, SufuKO cytotox 3 and Wnt3a cs -82.
CCOc1ccc(-n2c(-c3ccccc3)c[n+]3c2CCCCC3)cc1 was read as NCOA3 inh 37, NCOA1 inh 21, Gli-Sufu antag 86*, NCOA2 inhibitor 21, LRH-1 inv ag 63, Shn3 3UTR inh inconclusive, Gli-Sufu confirm 90*, SufuKO cytotox 25* and Wnt3a cs 40*.
For O=C(CN1C(=O)CCSc2ccccc21)Nc1ccc(F)cc1F the results were NCOA2 inhibitor -10.
Screening COCCNC(=O)CCn1nc(-c2ccc(Cl)cc2)c2ccccc2c1=O returned NCOA3 inh -36, NCOA1 inh -2, Gli-Sufu antag 50, LRH-1 inv ag 12, Shn3 3UTR inh 2, Gli-Sufu confirm 6, SufuKO cytotox 1 and Wnt3a cs -1.
`CCOC(=O)c1ccc(-c2ccc(N3C(c4ccsc4)=Cc4ccc(F)cc4C3c3c[nH]c4ccc(C#N)cc34)cc2)cc1F` (stereo unspecified) gave NCOA2 inhibitor 79* and LRH-1 inv ag 20.

Assay outcomes: PubChem, several laboratories
